Test in all cases: NCI-60 one-dose screen, 48 h (100 = growth as untreated, 0 = no growth, -100 = all killed)
What all share (conditions): 10 µM unless noted

The test system of experiment [1] is DU-145 prostate.
The subject of experiment [2] is K-562 leukemia.
Experiment [3] deals with MALME-3M melanoma.
In experiment [4] the test system is MDA-MB-231 breast.
In experiment [5] the test system is RXF 393 renal.
Experiment [6] has as its system SF-268 CNS.
In experiment [7] the test system is SF-295 CNS.
Experiment [8] relates to SF-539 CNS.
The subject of experiment [9] is UACC-257 melanoma.
Experiment [10] deals with M14 melanoma.
Experiment [11] deals with HCT-15 colon.
In experiment [12] the test system is HT29 colon.
Experiment [13] concerns SNB-75 CNS.
Experiment [14] relates to SNB-19 CNS.
The test system of experiment [15] is U251 CNS.
The test system of experiment [16] is PC-3 prostate.
The subject of experiment [17] is UACC-62 melanoma.
The subject of experiment [18] is LOX IMVI melanoma.
Experiment [19] deals with SK-MEL-28 melanoma.

This is part of a sample that, as a whole, favours compounds with a hit. Of some 83,000 tested, about 20% had one in any assay.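 Single-concentration screen, 48 h exposure, 96-well plates. Endpoint: percent growth. Below 10 = active.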 A number with no mark means an inactive call. Active and inactive are the calls of the source.

With `CC(C)(C)CC(C)(C)c1ccc(OCCOCC[N+](C)(C)Cc2ccccc2)cc1`, the growth in experiment [1] is 39.4%; in experiment [2], -35.4% (active); in experiment [3] it was -16.4% (active); in experiment [4], -88.2% (active); in [5], 0.0752% (active); in experiment [6], -54.1% (active). Further, the growth in [7] is 41.8%; in experiment [8] it was -64.9% (active); in [9], -90.8% (active); in experiment [10] it was -27.5% (active); in experiment [11], 95.2%; in experiment [12], -50.5% (active). In addition, the growth in [13] was -26% (active); in experiment [14], -89% (active); in experiment [15], -88.5% (active); in [16], -13.9% (active); in experiment [17], -98.5% (active); in [18], -29.4% (active). Besides, in experiment [19], the growth was -67% (active).
With `COc1cc2c(cc1-c1c(C)noc1C)ncc1nc(C3CCCC3)n([C@H](C)COC(F)F)c12`, the growth in experiment [1] is 67.7%; in [2] it was 23.5%; in experiment [3], 71.1%; in [4] it was 44.6%; in experiment [5] it was 48.6%; in [6], 62.6%. In addition, the growth in experiment [7] is 50.3%; in [8], 38.5%; in [9] it was 32.1%; in experiment [10] it was 40.9%; in experiment [11], 16.8%; in experiment [12] it was 18.3%. In addition, the growth in experiment [13] was 37.4%; in experiment [14] it was 49.5%; in experiment [15] it was 39.7%; in [16], 31.8%; in [17], 20.7%; in [18], 13.2%. The growth in [19] was 53.8%.
Turning to `O=C(Nc1ccc(Cl)cc1)c1cc2cc(F)ccc2cc1O`, the growth in [1] is 26.7%; in experiment [2], 11.5%; in [3], -3.12% (active); in experiment [4], -23.4% (active); in experiment [5] it was 13.6%; in experiment [6] it was 23.6%. The growth in experiment [7] is 31.2%; in [8], 17.7%; in experiment [9] it was -23.8% (active); in experiment [10], 15.9%; in [11], 13.1%; in experiment [12], 72.5%. In addition, the growth is 18.7% in [13]; 21.3% in experiment [14]; 5.79% (active) in experiment [15]; 9.4% (active) in experiment [16]; 10.9% in [17]; 17.8% in experiment [18]. Further, the growth in experiment [19] was 12.1%.
As for `CNC(=O)c1cc(Oc2ccc(NC(=O)Nc3ccc(Cl)c(SC)c3)c(F)c2)ccn1`, the growth was 72.1% in [1]; 18.1% in experiment [2]; 27.5% in experiment [3]; 50.1% in [4]; 85.9% in experiment [5]; 50.6% in experiment [6]. For the same molecule, the growth was 34% in [7]; 47.3% in experiment [8]; 28.1% in experiment [9]; 29.7% in experiment [10]; 50% in [11]; 30% in [12]. In addition, the growth is 71% in experiment [13]; 75% in experiment [14]; 56% in experiment [15]; 34.2% in [16]; 28% in experiment [17]; 37.7% in experiment [18]. Besides, the growth in experiment [19] is 56.7%.
`O=c1cc(CSc2nnc(SCc3cc(=O)oc4c3ccc3ccccc34)o2)c2ccc3ccccc3c2o1`: the growth in experiment [1] was 109%; in experiment [2], 97.7%; in experiment [3], 102%; in experiment [4], 95.8%; in experiment [5], 119%; in experiment [6], 96.7%. Besides, the growth was 96.1% in experiment [7]; 101% in experiment [8]; 93.6% in experiment [9]; 103% in experiment [10]; 104% in experiment [11]; 97% in [12]. Besides, the growth in experiment [13] is 93%; in experiment [14] it was 107%; in [15], 97.2%; in experiment [16], 89.9%; in experiment [17], 99.6%; in experiment [18], 88.7%. Also, the growth in experiment [19] is 109%.
Regarding `CSc1ccc(-c2n[nH]nc2-c2cc3ccccc3s2)cc1`, the growth is 74.3% in [1]; 15.1% in experiment [2]; 69.4% in [3]; 41.5% in [4]; 75.5% in experiment [5]; 54.3% in [6]. The growth was 49.9% in experiment [7]; 50.2% in experiment [8]; 58.4% in experiment [9]; 16% in [10]; 28.7% in [11]; 37.8% in experiment [12]. Besides, the growth in experiment [13] is 44.5%; in experiment [14] it was 55.7%; in experiment [15], 32.6%; in experiment [16], 56.7%; in [17] it was 47.5%; in [18] it was 34.9%. In experiment [19], the growth is 59.5%.
With `O=CNc1ccc2c(c1)Cc1cccc(NC=O)c1-2`, the growth in experiment [1] is 106%; in experiment [2], 104%; in [3], 106%; in experiment [4] it was 83.5%; in experiment [5], 103%; in experiment [6], 94.2%. The growth in [7] is 111%; in experiment [8] it was 101%; in experiment [9], 93.4%; in experiment [10] it was 91.2%; in experiment [11] it was 91.8%; in [12], 96.2%. Moreover, the growth in experiment [13] is 90.7%; in experiment [14], 102%; in [15], 95.1%; in [16], 95.2%; in experiment [17] it was 72.1%; in experiment [18], 90.5%. Moreover, the growth in experiment [19] is 112%.
Regarding `CC1=C[C@H]2c3c(c(O)c(O)c4oc5c(C)cccc5c(=O)c34)[C@H](c3cc(O)c(O)c4oc5c(C)cccc5c(=O)c34)[C@H]2C(C)(C)C1`, the growth in experiment [1] is 23.9%; in [2] it was 2.97% (active); in [3], 18.9%; in [4], 23.7%; in [5], 21.5%; in experiment [6] it was -1.07% (active). In addition, the growth is -32.4% (active) in [7]; -18.5% (active) in [8]; 23.4% in [9]; 13.7% in experiment [10]; 12.5% in experiment [11]; 21% in experiment [12]. Besides, the growth is -25.7% (active) in [13]; 15.2% in experiment [14]; 11.3% in experiment [15]; 10.1% in [16]; -43% (active) in [17]; -85.8% (active) in experiment [18]. The growth in experiment [19] is 26.6%.
